Several values for one entry are separate records, joined by “and”; a condition that tells them apart may be missing. Identical values can stand only once. Compounds without any hit were thinned out: in the full panel of roughly 79,000, 15% have a hit. Activity calls are given as the source filed them. Rule as the data show it: active = growth inhibition above about 70%; inactive = the rest.
Columns and labels:
[1] = NCI Yeast Anticancer Drug Screen. Data for the rad52 strain (AID 147);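 also: 0% = growth of vehicle-treated control cultures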; conditions: S. cerevisiae rad52 mutant growth inhibition, hits give high values
How it was run: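 Here a repair-compromised yeast strain receives each compound; its growth is then quantified and normalised to vehicle-only controls.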

[2] = NCI Yeast Anticancer Drug Screen. Data for the wt1 strain (AID 149);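 also: 0% = growth of vehicle-treated wt1 cultures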; conditions: S. cerevisiae wt1 strain (SPY 50644) growth inhibition, hits give high values
How it was run: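 Vehicle-normalised growth inhibition; strain wt1; compound exposure.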

[3] = NCI Yeast Anticancer Drug Screen. Data for the rad50EPP+ strain (AID 151);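 also: 0% = growth of vehicle-treated control cultures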; conditions: S. cerevisiae rad50 mutant strain, hits give high values
How it was run: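 Read-out is yeast growth inhibition relative to vehicle; cells used were the rad50EPP+ strain.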

[4] = NCI Yeast Anticancer Drug Screen. Data for the mgt1 strain (AID 153); conditions: S. cerevisiae mgt1 mutant growth inhibition, hits give high values
How it was run: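 Measured: inhibition of mgt1 yeast growth by compound, normalized to vehicle-treated cultures.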

[5] = NCI Yeast Anticancer Drug Screen. Data for the rad50 strain (AID 155);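 also: 0% = growth of vehicle-only cultures of the same strain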; conditions: S. cerevisiae rad50 strain growth inhibition, hits give high values
How it was run: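 A DNA repair-deficient yeast mutant serves as the test organism; compound-induced growth inhibition is calculated against vehicle-treated cells.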

[6] = NCI Yeast Anticancer Drug Screen. Data for the mec2-1 strain (AID 157); conditions: S. cerevisiae mec2-1 strain, hits give high values
How it was run: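 Using mec2-1 yeast: add compound, measure growth, express inhibition versus vehicle-treated cultures.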

[7] = NCI Yeast Anticancer Drug Screen. Data for the sgs1 mgt1 strain (AID 161);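 also: 0% = growth of cultures given vehicle only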; conditions: S. cerevisiae sgs1 mgt1 strain, hits give high values
How it was run: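 Growth of a repair-deficient yeast mutant was monitored after compound treatment and expressed as inhibition relative to vehicle-treated cultures.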

[8] = NCI Yeast Anticancer Drug Screen. Data for the CLN2oe strain (AID 163);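 also: 0% = growth of vehicle-only control cultures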; conditions: S. cerevisiae CLN2oe strain, hits give high values
How it was run: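 Whole-cell yeast growth assay. A strain engineered for altered cell-cycle control received compound, and inhibition relative to vehicle-treated cultures was recorded.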

[9] = NCI Yeast Anticancer Drug Screen. Data for the cln2 rad14 strain (AID 165);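 also: 0% = growth equal to vehicle treated cultures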; conditions: S. cerevisiae cln2 rad14 strain, hits give high values
How it was run: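 Yeast strain cln2 rad14, bearing defects in cell cycle control and DNA repair, serves as the test system; values reflect growth inhibition compared with vehicle.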

[10] = NCI Yeast Anticancer Drug Screen. Data for the bub3 strain (AID 167); conditions: S. cerevisiae bub3 mutant strain, hits give high values
How it was run: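 Inhibition values come from growth of compound-treated mutant yeast normalised to vehicle-treated controls.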

[11] = NCI Yeast Anticancer Drug Screen. Data for the wt2 strain (AID 169);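 also: 0% = growth of vehicle-treated yeast cultures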; conditions: S. cerevisiae wt2 strain growth inhibition, hits give high values
How it was run: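 Treated yeast vs. vehicle-treated yeast: growth inhibition determined.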

[12] = NCI Yeast Anticancer Drug Screen. Data for the mlh1 strain (AID 171);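 also: 0% = growth of vehicle-treated control cultures of the same strain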; conditions: S. cerevisiae mlh1 strain growth inhibition, hits give high values
How it was run: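 A yeast strain with a defined genetic lesion serves as the test organism. Cultures receive compound or vehicle, and growth is measured.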

[13] = NCI Yeast Anticancer Drug Screen. Data for the sgs1 strain (AID 173);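 also: 0% = growth of vehicle-only control cultures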; conditions: S. cerevisiae sgs1 mutant, hits give high values
How it was run: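 A genetically defined yeast mutant is incubated with the test compound, and its growth is compared to that of the same strain given vehicle.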

[14] = NCI Yeast Anticancer Drug Screen. Data for the mlh1 rad18 strain (AID 175); conditions: S. cerevisiae mlh1 rad18 strain growth inhibition, hits give high values
How it was run: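 Steps: expose repair-defective yeast to compound; measure growth; express inhibition against vehicle-treated controls.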

[15] = NCI Yeast Anticancer Drug Screen. Data for the rad18 strain (AID 177); conditions: S. cerevisiae rad18 mutant growth inhibition, hits give high values
How it was run: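 Measured value is growth inhibition of a yeast strain bearing a DNA repair alteration, referenced to vehicle-treated cells.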

[16] = NCI Yeast Anticancer Drug Screen. Data for the rad14 strain (AID 159);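 also: 0% = growth of vehicle-treated control cultures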; conditions: S. cerevisiae rad14 strain growth inhibition, hits give high values
How it was run: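 Vehicle-treated cultures served as the baseline for growth inhibition of a DNA repair-mutant yeast strain exposed to each compound.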

[17] = at 5.0 µM (retest, dose inferred, filed as 0.5)
[18] = at 50.0 µM (retest, dose inferred, filed as 5.0)

Measured: growth inhibition

Oc1ccc(-c2nc(-c3ccc(F)cc3)c(-c3ccc4ccccc4n3)[nH]2)cc1
inactive: [1]; at 1.2 µM -48% | [1]; at 3.7 µM -41% | [2]; at 1.2 µM -60% | [2]; at 3.7 µM -54% | [2]; at 11.0 µM 64% | [2]; at 33.0 µM 18% | [3]; at 1.2 µM -43% | [3]; at 3.7 µM -37% | [3]; at 11.0 µM -26% | [3]; at 33.0 µM -16% | [3]; at 100.0 µM -18% | [4]; at 1.2 µM -28% | [4]; at 3.7 µM -31% | [5]; at 1.2 µM -31% | [5]; at 3.7 µM -44% | [5]; [17] 19% | [5]; [18] 54% | [6]; at 1.2 µM -40% | [6]; at 3.7 µM -27% | [6]; [17] 16% | [6]; at 11.0 µM 69% | [6]; [18] 63% | [7]; [17] 0% | [7]; [18] -41% | [8]; at 1.2 µM -5% | [8]; at 3.7 µM -8% | [9]; [17] 13% | [9]; [18] -33% | [10]; at 1.2 µM -32% | [10]; at 3.7 µM -20% | [10]; [17] 5% | [10]; [18] -31% | [11]; at 1.2 µM -56% | [11]; at 3.7 µM -40% | [12]; at 1.2 µM -44% | [12]; at 3.7 µM -37% | [12]; at 11.0 µM 36% | [13]; at 1.2 µM -34% | [13]; at 3.7 µM -38% | [14]; [17] 27% | [15]; at 1.2 µM -28% | [15]; at 3.7 µM -36%
active: [1]; at 11.0 µM 85% | [1]; at 33.0 µM 96% | [1]; at 100.0 µM 88% | [2]; at 100.0 µM 94% | [4]; at 11.0 µM 81% | [4]; at 33.0 µM 97% | [4]; at 100.0 µM 92% | [5]; at 11.0 µM 76% | [5]; at 33.0 µM 97% | [5]; at 50.0 µM 90.5% | [5]; at 100.0 µM 94% | [6]; at 33.0 µM 98% | [6]; at 50.0 µM 93% | [6]; at 100.0 µM 96% | [7]; at 50.0 µM 92.2% | [8]; at 11.0 µM 93% | [8]; at 33.0 µM 98% | [8]; at 100.0 µM 94% | [9]; at 50.0 µM 90.6% | [10]; at 11.0 µM 96% | [10]; at 33.0 µM 98% | [10]; at 50.0 µM 91.8% | [10]; at 100.0 µM 90% | [11]; at 11.0 µM 96% | [11]; at 33.0 µM 96% | [11]; at 100.0 µM 93% | [12]; at 33.0 µM 98% | [12]; at 100.0 µM 94% | [13]; at 11.0 µM 97% | [13]; at 33.0 µM 98% | [13]; at 100.0 µM 90% | [14]; [18] 70% | [14]; at 50.0 µM 85.8% | [15]; at 11.0 µM 96% | [15]; at 33.0 µM 97% | [15]; at 100.0 µM 94%

CN(C)CCOC1(Cc2ccc(Cl)cc2Cl)CCC(C(C)(C)C)CC1 (stereo not given)
inactive: [1]; at 1.2 µM 1% and -3% | [1]; at 3.7 µM 1% and 0% | [2]; at 1.2 µM 0% and -4% | [2]; at 3.7 µM -4% and -6% | [3]; at 1.2 µM -9% and -10% | [3]; at 3.7 µM -50% and -53% | [4]; at 1.2 µM 0% and -3% | [4]; at 3.7 µM 14% and 19% | [5]; at 1.2 µM 1% and -4% | [5]; at 3.7 µM 3% | [5]; [17] 48% and 22% | [6]; at 1.2 µM -5% and -2% | [6]; at 3.7 µM -4% and 5% | [6]; [17] 49% and 21% | [16]; at 1.2 µM -3% and -1% | [16]; at 3.7 µM 11% and 18% | [7]; [17] 64% and 58% | [10]; at 1.2 µM -8% and -3% | [10]; at 3.7 µM 0% and -2% | [10]; [17] 8% and 15% | [11]; at 1.2 µM -1% and -3% | [11]; at 3.7 µM 3% and 8% | [12]; at 1.2 µM 0% and -1% | [12]; at 3.7 µM 6% and 14% | [13]; at 1.2 µM -1% | [13]; at 3.7 µM 11% and 26% | [15]; at 1.2 µM 0% and -4% | [15]; at 3.7 µM 0% and -2%
active: [1]; at 11.0 µM 99% and 98% | [1]; at 33.0 µM 99% | [1]; at 100.0 µM 99% and 97% | [2]; at 11.0 µM 98% and 86% | [2]; at 33.0 µM 99% | [2]; at 100.0 µM 100% and 99% | [3]; at 11.0 µM 91% and 94% | [3]; at 33.0 µM 98% and 92% | [3]; at 100.0 µM 99% | [4]; at 11.0 µM 99% | [4]; at 33.0 µM 100% and 99% | [4]; at 100.0 µM 100% and 99% | [5]; at 11.0 µM 99% | [5]; at 33.0 µM 99% | [5]; [18] 100% | [5]; at 50.0 µM 98.8% and 99.2% | [5]; at 100.0 µM 99% | [6]; at 11.0 µM 99% | [6]; at 33.0 µM 100% and 99% | [6]; [18] 100% | [6]; at 50.0 µM 99.5% | [6]; at 100.0 µM 100% and 99% | [16]; at 11.0 µM 99% | [16]; at 33.0 µM 99% | [16]; at 100.0 µM 100% and 99% | [7]; [18] 100% | [7]; at 50.0 µM 99.5% and 99.7% | [10]; at 11.0 µM 99% and 98% | [10]; at 33.0 µM 99% and 98% | [10]; [18] 100% | [10]; at 50.0 µM 99.2% and 95.8% | [10]; at 100.0 µM 99% | [11]; at 11.0 µM 99% | [11]; at 33.0 µM 100% and 99% | [11]; at 100.0 µM 100% | [12]; at 11.0 µM 99% | [12]; at 33.0 µM 100% and 99% | [12]; at 100.0 µM 100% and 99% | [13]; at 11.0 µM 99% | [13]; at 33.0 µM 100% and 99% | [13]; at 100.0 µM 100% and 99% | [15]; at 11.0 µM 99% and 98% | [15]; at 33.0 µM 99% | [15]; at 100.0 µM 99%

COc1cc2ccnc(-c3c4ccccc4c(N)c4c(OC)c(OC)ccc34)c2cc1OC
inactive: [1]; at 1.2 µM 5% | [1]; at 3.7 µM 20% | [1]; at 11.0 µM 60% | [2]; at 1.2 µM -4% | [2]; at 3.7 µM -5% | [2]; at 11.0 µM -5% | [2]; at 33.0 µM -4% | [2]; at 100.0 µM 30% | [3]; at 1.2 µM 0% | [3]; at 3.7 µM 11% | [3]; at 11.0 µM 22% | [3]; at 33.0 µM 31% | [3]; at 100.0 µM 49% | [4]; at 1.2 µM -1% | [4]; at 3.7 µM -1% | [4]; at 11.0 µM 0% | [4]; at 33.0 µM 2% | [4]; at 100.0 µM 50% | [5]; at 1.2 µM 16% | [5]; at 3.7 µM 50% | [5]; at 50.0 µM 19.3% | [6]; at 1.2 µM -1% | [6]; at 3.7 µM 2%
active: [1]; at 33.0 µM 86% | [1]; at 100.0 µM 93% | [5]; [17] 78% | [5]; at 11.0 µM 77% | [5]; at 33.0 µM 90% | [5]; [18] 78% | [5]; at 100.0 µM 94%

— PubChem BioAssay (NCI)
